About 79,000 compounds went through this panel and 15% of them were active in at least one assay; those are over-represented in the sample as a whole. Rule as the data show it: active = growth inhibition above about 70%; inactive = the rest.
Key:
[1] = NCI Yeast Anticancer Drug Screen. Data for the rad50 strain (AID 155);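 also: 0% = growth of vehicle-only cultures of the same strain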; conditions: S. cerevisiae rad50 strain growth inhibition; at 50.0 µM; hits give high values
How it was run: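 Yeast carrying a defined DNA repair defect were exposed to test compounds, and growth was compared with vehicle-treated controls to give percent inhibition.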

[2] = NCI Yeast Anticancer Drug Screen. Data for the mec2-1 strain (AID 157); conditions: S. cerevisiae mec2-1 strain, at 50.0 µM, hits give high values
How it was run: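 Each compound was tested on mec2-1 yeast, a strain altered in DNA damage repair or cell cycle control. Growth inhibition is reported relative to vehicle.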

[3] = NCI Yeast Anticancer Drug Screen. Data for the sgs1 mgt1 strain (AID 161);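 also: 0% = growth of cultures given vehicle only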; conditions: S. cerevisiae sgs1 mgt1 strain, at 50.0 µM, hits give high values
How it was run: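 Mutant yeast exposed to compound; growth scored against vehicle-only wells.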

[4] = NCI Yeast Anticancer Drug Screen. Data for the cln2 rad14 strain (AID 165);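 also: 0% = growth equal to vehicle treated cultures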; conditions: S. cerevisiae cln2 rad14 strain, at 50.0 µM, hits give high values
How it was run: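 Test compounds were added to cln2 rad14 yeast cultures; inhibition of growth was then determined by comparison with vehicle treatment.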

[5] = NCI Yeast Anticancer Drug Screen. Data for the bub3 strain (AID 167); conditions: S. cerevisiae bub3 mutant strain, at 50.0 µM, hits give high values
How it was run: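 Compounds were applied to a genetically altered yeast strain carrying a cell-cycle control defect. Growth inhibition was scored against vehicle-treated controls.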

[6] = NCI Yeast Anticancer Drug Screen. Data for the mlh1 rad18 strain (AID 175); conditions: S. cerevisiae mlh1 rad18 strain growth inhibition; at 50.0 µM; hits give high values
How it was run: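 Inhibition values reflect reduced growth of mutant yeast versus vehicle-treated controls following compound exposure; the mutations affect DNA damage repair.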

Measured: growth inhibition

CCN(CCNc1cc(OC)cc2cccnc12)c1ccccc1
inactive: [1] 59.9% | [2] 20.7% | [3] 48.4% | [4] 23.2% | [5] 47% | [6] 68.2%

O=C(/C=C/c1cccc([N+](=O)[O-])c1)Nc1cccnc1
inactive: [1] 7.55% | [2] -1.35% | [3] 38.9% | [4] -11.8% | [5] 29.9% | [6] 24.1%

O=C(c1ccccc1)c1cc(Br)c2cccc3c2c1CC3
inactive: [1] 11.6% | [2] -7.6% | [3] -1.5% | [4] 14.3% | [5] 20.4% | [6] -3%

N#Cc1cccc2c(S(=O)(=O)O)cccc12
inactive: [1] -12.9% | [2] 4.5% | [3] 11.6% | [4] -17.3% | [5] -2.85% | [6] -10.8%

COc1ccc(C2OC23CC(C)(C)c2ccccc2C3=O)cc1 (stereo unspecified)
inactive: [1] -3.8% | [2] 1.65% | [3] -0.05% | [4] -11% | [5] 16.3% | [6] -1.1%

CCC(=O)C(CC)c1ccccc1OC (stereo unspecified)
inactive: [1] 8.75% | [2] -8.35% | [3] 4.65% | [4] 16.5% | [5] 5.45% | [6] 15%

CCOC(=O)C(C)c1nc2cc(C(F)(F)F)ccc2[nH]c1=O (stereo unspecified)
inactive: [1] 3.55% | [2] 7.1% | [3] 8.1% | [4] 7.5% | [5] 19.7% | [6] -21.2%

Clc1ccc(C2N3CCCCC3[C@@H]3c4[nH]c5ccccc5c4CCN23)cc1 (stereo partly specified)
inactive: [1] -11.7% | [2] -10.8% | [3] -4.7% | [4] -4.65% | [5] 0.3% | [6] -8.5%

CC12C(=O)NC(c3ccccc3)(c3ccccc31)C1C(=O)N(C(N)=O)C(=O)C12 (stereo unspecified)
inactive: [1] 13.9% | [2] 7.35% | [3] 25.6% | [4] -3.05% | [5] -15.2% | [6] 4.4%

Cc1cc(OCCN(C)C)cc(C)c1Cl
inactive: [1] -2% | [2] -0.75% | [3] 25.1% | [4] 37.6% | [5] -16.9% | [6] 8.8%

C1=C(Oc2ccccc2)C2CC1C1CCCC21 (stereo unspecified)
inactive: [1] -7.85% | [2] -21.4% | [3] -2.65% | [4] 2.05% | [5] -5.95% | [6] 1.85%

CCN(/C=C/C=C(C#N)C#N)CC
inactive: [1] 6.05% | [2] -5.3% | [3] -9.05% | [4] -15.8% | [5] 6.35% | [6] -12.7%

O=[N+]([O-])c1ccc2[nH]ccc2c1
inactive: [1] 8.75% | [2] -4.25% | [3] -2.7% | [4] 10.7% | [5] 3.6% | [6] 7.5%

Cc1cc2c(C(C)C)c(O)c(O)c(C=Nc3ccc(N=Nc4ccccc4)cc3)c2c(O)c1-c1c(C)cc2c(C(C)C)c(O)c(O)c(C=Nc3ccc(N=Nc4ccccc4)cc3)c2c1O
inactive: [1] -4.7% | [2] 0.4% | [3] -6.3% | [4] -21.8% | [5] -3.35% | [6] -4.65%

Cc1cc2c(CC(=O)O)[nH]nc2c(C(=O)O)c1C
inactive: [1] 1.4% | [2] -10.4% | [3] -13.2% | [4] 4.8% | [5] 8.25% | [6] -0.55%

CCCCC(C(=O)OCC)C(=O)OCC
inactive: [1] 5.9% | [2] 4.45% | [3] -6.35% | [4] -53% | [5] -2.75% | [6] -3.2%

CCC(C(=O)OC)C1CCCCC1 (stereo unspecified)
inactive: [1] 24.8% | [2] -27.8% | [3] -12.3% | [4] -7.65% | [5] -10.7% | [6] 22.4%

Cc1ccc(C(=O)c2ccccc2)cc1C[N+](C)(C)C
inactive: [1] 20.3% | [2] 3.35% | [3] 10.3% | [4] 12% | [5] -5.3% | [6] 4.9%

[N-]=[N+]=Nc1ccccc1C(=O)NCCNC(=O)c1ccccc1N=[N+]=[N-]
inactive: [1] -7.4% | [2] -31.9% | [3] 2.25% | [4] 6.85% | [5] 2.6% | [6] 6.75%

O=C(Nc1ccc(C(F)(F)F)cc1[N+](=O)[O-])C(=O)Nn1c(=S)[nH]c2ccccc2c1=O
inactive: [1] 20.3% | [2] 11.7% | [3] -4.65% | [4] 18.5% | [5] 7.9% | [6] 23.1%

CC(=O)N[C@]1(C)CCC2C[C@H]1C(C)=NC2(C)C
inactive: [1] -5.55% | [2] 4.05% | [3] -2.5% | [4] 12.2% | [5] 1.3% | [6] -14.4%

Cc1ccccc1/C=C1/N=C(c2ccccc2)OC1=O
inactive: [1] -27.3% | [2] -17.4% | [3] -19.7% | [4] 0.9% | [5] -14.4% | [6] -6.85%

O=C(NNC1=NCCN1)c1ccco1
inactive: [1] -7.5% | [2] -21.1% | [3] -9.8% | [4] -32.4% | [5] -2.3% | [6] -2.25%

Nc1ccn(CC(=O)c2ccc(Cl)s2)c(=O)n1
inactive: [1] -1% | [2] 10.8% | [3] 6.9% | [4] -5.1% | [5] 2.15% | [6] 6.3%

N/C(=N/N=C/C1CCCCC1)NO
inactive: [1] 0.95% | [2] -9.25% | [3] -24.1% | [4] 3.4% | [5] -13.9% | [6] 13.6%

COC(=O)c1ccccc1S(=O)(=O)NC(C)C
inactive: [1] 10.8% | [2] -1.15% | [3] 16.9% | [4] 11.8% | [5] -4.7% | [6] 25.8%

Cn1cc(S(C)=O)c(=O)c2ccccc21 (stereo unspecified)
inactive: [1] 2.65% | [2] -1.6% | [3] -5.6% | [4] -13.9% | [5] 8.3% | [6] -2.35%

O=C(O)Cn1c[n+](NC(=O)Cc2ccccc2)cn1
inactive: [1] -19.6% | [2] -25.4% | [3] -25% | [4] -41.8% | [5] -34.5% | [6] -10.8%

CN(C)CC(C)(C)CO
inactive: [1] 7.2% | [2] -0.2% | [3] 3.85% | [4] 9.25% | [5] -9.1% | [6] 4.95%

O=C(C(CO)c1ccccc1)N1CCOCC1 (stereo unspecified)
inactive: [1] -10.3% | [2] -15.4% | [3] -3.45% | [4] -23.4% | [5] 4.35% | [6] 2.55%

Cn1cc(S(=O)(=O)NC(=O)Nc2ccc(Cl)cc2)c2ccccc21
inactive: [1] -19.4% | [2] -9.85% | [3] -1.05% | [4] 29.7% | [5] -20.1% | [6] -13.9%

NC(c1ccccc1)(c1ccccc1)c1ccccc1
inactive: [1] 20.1% | [2] 2.9% | [3] 43.9% | [4] -9.8% | [5] 19.4% | [6] 11%

O=C(/C=C/c1ccc2c(c1)OCO2)c1cccc2ccccc12
inactive: [1] -4.4% | [2] -14.6% | [3] -17.4% | [4] 4.05% | [5] -3% | [6] 5%

O=C(CC1C(=O)Nc2ccccc2S1=O)Nc1ccc(Cl)cc1 (stereo unspecified)
inactive: [1] 41.9% | [2] 38% | [3] 59.8% | [4] 18.4% | [5] 48% | [6] 56.3%

O=C(C(O)c1ccccc1)N1CCCCC1 (stereo unspecified)
inactive: [1] 32.6% | [2] 14.2% | [3] -2.95% | [4] 9.85% | [5] 4.3% | [6] 21.6%

CCCCCC(=O)OCC(Br)CBr (stereo unspecified)
inactive: [1] -7.6% | [2] -10.6% | [3] 22.5% | [4] -23.1% | [5] 40.5% | [6] 1.1%

N#CC12CCC(O)C(CC1)C2=O (stereo unspecified)
inactive: [1] 20.2% | [2] 0.85% | [3] 10.1% | [4] 15.2% | [5] -4.25% | [6] 20.6%

CC(C)CC(NC(=O)CNC(=O)/C=C/c1ccco1)C(N)=O (stereo unspecified)
inactive: [1] -16.9% | [2] -29% | [3] -9.2% | [4] -11.2% | [5] -10.1% | [6] -18.5%

CC(=O)/C(=C/c1ccc(F)cc1)C(=O)CCN(C)C
inactive: [1] 8.15% | [2] 16.6% | [3] 20.9% | [4] 9.55% | [5] -11.5% | [6] -22.2%

CN(C)Cc1cc(C(=O)c2ccccc2)c(O)cc1O
inactive: [1] -38.4% | [2] -4.05% | [3] -0.9% | [4] -23.6% | [5] -2.05% | [6] 13.2%

CC1=CC(O)(Cc2ccccc2)CC(C)(C)C1 (stereo unspecified)
inactive: [1] 2.1% | [2] -36.2% | [3] -17.9% | [4] -0.9% | [5] -27.9% | [6] -28.9%

From PubChem BioAssay (NCI)
